# PubChem BioAssay (Tox21)
# Inconclusive results are not listed. A call without a number means that no potency is given here. The source made the active and inactive calls. Calls follow the shape of the dose curve; as a rule, active = well fitted cell-killing curve with a large enough effect in the repeat runs; inconclusive = weak or mixed curves, or effect the other way; inactive = flat fitted curve, though single readings scatter.
# Experiment: qHTS assay to identify small molecule antagonists of the retinoid acid receptor (RAR) signaling pathway - cell viability counter screen (AID 1159551); also: nearly all actives have a fitted effect of over 35% in size
# Settings: C3RL4 cells viability, ATP luminescence (CellTiter-Glo), 6 h; series mostly up to 92.4 µM
# Source text: U.S. Tox21 Program National Center for Advancing Translational Sciences [NCATS] NIH Chemical Genomics Center [NCGC] U.S. Environmental Protection Agency [EPA] National Institutes of Environmental Health Sciences [NIEHS] National Toxicology Program [NTP] U.S. Food and Drug Administration [FDA] Tox21 Assay Overview: All-trans Retinoic acid (atRA) is the potent natural metabolite of retinol and plays an important role in normal embryonic development and maintenance of cellular phenotype in adult animals. atRA is the activating ligand for the retinoic acid receptors (RARs) which form heterodimers with retinoid X receptors (RXRs) on the retinoic acid response element (RARE). Through activation of the RAR/RXRs nuclear receptors, atRA regulates the transcription of a large number of protein-coding genes and regulatory RNAs. Intracellular levels of atRA are controlled by the retinol signaling pathway (RSP) that regulates the biosynthesis and catabolism of atRA to maintain physiological levels. Chemicals that interfere with the RSP can cause abnormal intracellular levels of atRA and therefore are potential developmental toxicants. To assess compounds for the potential adverse effect on embryonic development through interfering with retinol signaling, a cell-based RARE luciferase reporter gene assay was used. C3RL4 cell line (OARSA/CFSAN/FDA, Laurel, MD) was used to screen Tox21 10K compound library for identifying inhibitors of the RSP. Also cytotoxicity was assessed by determining the viability of cells based on the quantitation of ATP.
# Tox21 Assay Protocol Summary: C3RL4 cells were seeded at 1,000/well in 4 uL of assay medium into white solid 1,536-well tissue culture plates (Greiner Bio-One North America Inc. Monroe, NC) using a Multidrop Combi (Thermo Scientific, Waltham, MA) dispenser. After incubation at 37 C and 5% CO2 for an overnight, 23 nL of compounds dissolved in DMSO, positive control or DMSO only were transferred by a Pintool station (Kalypsys, San Diego, CA). One ul of 1 uM (final concentration) of Retinol was added right after the compound addition by using a Flying Reagent Dispenser (FRD) (Aurora Discovery, San Diego, CA). After 6 hr incubation at 37 C and 5% CO2, 5 uL of CellTiter-Glo reagent (Promega Corporation, Madison, WI) was added to each assay plate using an FRD. Luminescence was quantified on a ViewLux plate reader (PerkinElmer, Waltham, MA) after 30 min incubation at room temperature.
row,SMILES,Potency
1,COC(=O)Nc1nc2ccc(Sc3ccccc3)cc2[nH]1,inactive
2,CC(C)(N=C=O)c1cccc(C(C)(C)N=C=O)c1,inactive
3,CCCCCCCCCC(=O)O,inactive
4,CCOC(=O)[C@H](CCc1ccccc1)N[C@@H](C)C(=O)N1Cc2ccccc2C[C@H]1C(=O)O,inactive
5,C=C(C)C(=O)OCCC[Si](OC)(OC)OC,inactive
6,Clc1cc(Cl)c(Cl)cc1Cl,inactive
7,Nc1cc(-c2ccncc2)c[nH]c1=O,inactive
8,C=C1CC[C@H](O)CC1=C/C=C1\CCC[C@]2(C)[C@@H]([C@H](C)/C=C/[C@H](C)C(C)C)CC[C@@H]12,inactive
9,CC1=CC[C@H]2C[C@@H]1C2(C)C,inactive
10,O=C1N=C(O)CN1/N=C/c1ccc(-c2ccc([N+](=O)[O-])cc2)o1,inactive
11,C=CC(=O)OCCCCCCCC(C)C,inactive
12,CC1CC(OC(=O)c2ccccc2O)CC(C)(C)C1 (stereo not given),inactive
13,OC1CCCC1,inactive
14,CC(C)Cc1ccccc1,inactive
15,CCOC(=O)C1OC1c1ccccc1 (stereo not given),inactive
16,O=S(=O)(O)CCS,inactive
17,CN(CCOc1ccc(CC2SC(=O)NC2=O)cc1)c1ccccn1 (stereo not given),inactive
18,NS(=O)(=O)c1cc2c(cc1Cl)NC=NS2(=O)=O,inactive
19,CC1(C)O[C@@H]2C[C@H]3[C@@H]4C[C@H](F)C5=CC(=O)CC[C@]5(C)[C@H]4[C@@H](O)C[C@]3(C)[C@]2(C(=O)CO)O1,inactive
20,OC[C@@H](O)[C@@H](O)[C@H](O)[C@@H](O)CO,inactive

row,SMILES,Potency
1,CC(C)(CO)COC(=O)C(C)(C)CO,inactive
2,CC1=C(/C=C/C(C)=C/C=C/C(C)=C/CO)C(C)(C)CCC1,inactive
3,Nc1c(S(=O)(=O)O)cc(Br)c2c1C(=O)c1ccccc1C2=O,inactive
4,COCC(C)O (stereo not given),inactive
5,Cc1cc(NS(=O)(=O)c2ccc(N)cc2)no1,inactive
6,Nc1nc2ncc(CNc3ccc(C(=O)N[C@@H](CCC(=O)O)C(=O)O)cc3)nc2c(=O)[nH]1,inactive
7,ClC1=C(Cl)C(Cl)(Cl)C(Cl)=C1Cl,inactive
8,CCCCCCCCCCC=CC1CC(=O)OC1=O (stereo not given),inactive
9,O=C(O)c1ccc([N+](=O)[O-])cc1,inactive
10,CC(=O)[C@@]1(O)CC[C@H]2[C@@H]3CCC4=CC(=O)CC[C@]4(C)[C@H]3CC[C@@]21C,inactive
11,OCC#CCO,inactive
12,O=C(O)c1cc(-c2ccccc2)nc2ccccc12,inactive
13,O=S(=O)(Oc1ccc(Cl)cc1Cl)c1ccccc1,inactive
14,OC[C@@H](O)[C@H](O)[C@H](O)[C@@H](O)CO,inactive
15,CCCCOCCOCCOC(=O)CCCCC(=O)OCCOCCOCCCC,inactive
16,NC(=O)/N=N/C(N)=O,inactive
17,NCCNCCNCCNCCN,inactive
18,Cc1ccc(C)c(C)c1,inactive
19,CC1(C)CC(N=C=O)CC(C)(CN=C=O)C1 (stereo not given),inactive
20,NC(=O)NNc1ccccc1,inactive
